Measured values: the OligoGym collection

Tests used:
Assay in all cases: pooled miR-30 sensor sort-seq; sequence = guide strand
Details in all cases: shRNA
PRPS2 = target: PRPS2
PRODH2 = target: PRODH2
PRPS1 = target: PRPS1
PRSS27 = target: PRSS27
PSKH2 = target: PSKH2
PTBP2 = target: PTBP2
PTPRT = target: PTPRT
PXDN = target: PXDN
PXN = target: PXN
PTPN7 = target: PTPN7
PYROXD1 = target: PYROXD1
Note: reference of the scale not given here.

Q: How did the sensor-assay potency score (higher = more potent) (PRPS2) turn out when TTCATTTTGTCCTCTTGCGGAA was run?
A: Its sensor-assay potency score (higher = more potent) is -0.733.

Q: With TAGTGTTATTGAATACATTTGA as the sequence, how does the sensor-assay potency score (higher = more potent) (PRODH2) read?
A: Its sensor-assay potency score (higher = more potent) is -0.549.

Q: With TATACTTGAAAGTTGTCGCCTC as the sequence, how does the sensor-assay potency score (higher = more potent) (PRPS2) read?
A: The sensor-assay potency score (higher = more potent) was 0.742.

Q: With TATCTTTCTTATCCTGCCGGGC as the sequence, how does the sensor-assay potency score (higher = more potent) (PRPS1) read?
A: Its sensor-assay potency score (higher = more potent) is -0.757.

Q: How did the sensor-assay potency score (higher = more potent) (PRPS1) turn out when TCAGGTGAGACAATAGTGCAGT was run?
A: The sensor-assay potency score (higher = more potent) was 0.663.

Q: AATACATTTGAAAATACGGTTC was tested. Which sensor-assay potency score (higher = more potent) (PRODH2) did it give?
A: Its sensor-assay potency score (higher = more potent) is -0.869.

Q: Which sensor-assay potency score (higher = more potent) (PRPS2) does the source give for TTTCATTTTGTCCTCTTGCGGA here?
A: The sensor-assay potency score (higher = more potent) was -0.379.

Q: With TTAGCATATACAAAGATCTGAT as the sequence, how does the sensor-assay potency score (higher = more potent) (PRPS2) read?
A: Its sensor-assay potency score (higher = more potent) is -0.612.

Q: For TAATTGGTGAAGGGCACTGGTG, which sensor-assay potency score (higher = more potent) (PRSS27) is on record?
A: Its sensor-assay potency score (higher = more potent) is -1.57.

Q: Which sensor-assay potency score (higher = more potent) (PRSS27) does the source give for TTGGTAGCCAAACTCGGTGTCT here?
A: The sensor-assay potency score (higher = more potent) was -0.152.

Q: TAGAAGACTGTGCAGATCCAGG was tested. Which sensor-assay potency score (higher = more potent) (PSKH2) did it give?
A: Its sensor-assay potency score (higher = more potent) is -0.858.

Q: Which sensor-assay potency score (higher = more potent) (PSKH2) does the source give for TTTGTCTATAAAGTCCTTCGCC here?
A: Its sensor-assay potency score (higher = more potent) is -0.325.

Q: Which sensor-assay potency score (higher = more potent) (PTBP2) does the source give for TTAACCATAGTAATAGCTGCTT here?
A: Its sensor-assay potency score (higher = more potent) is 0.167.

Q: Which sensor-assay potency score (higher = more potent) (PTPRT) does the source give for TATCTGATATTCATTGACCTGA here?
A: Its sensor-assay potency score (higher = more potent) is -0.134.

Q: Which sensor-assay potency score (higher = more potent) (PTPRT) does the source give for TAGATTTTTTAACACAGCCATG here?
A: Its sensor-assay potency score (higher = more potent) is -1.72.

Q: With TATCTGATTAAAGTGCAGGTAT as the sequence, how does the sensor-assay potency score (higher = more potent) (PXDN) read?
A: Its sensor-assay potency score (higher = more potent) is -0.445.

Q: With TAGTTCTCCAGGATGGCCCGGG as the sequence, how does the sensor-assay potency score (higher = more potent) (PXN) read?
A: The sensor-assay potency score (higher = more potent) was -0.505.

Q: For TATCTTGTTTGTCTCTTCCAAA, which sensor-assay potency score (higher = more potent) (PTPRT) is on record?
A: The sensor-assay potency score (higher = more potent) was -1.13.

Q: TATTGTAGTAGAGAGAACGGAA was tested. Which sensor-assay potency score (higher = more potent) (PTPRT) did it give?
A: The sensor-assay potency score (higher = more potent) was -0.217.

Q: How did the sensor-assay potency score (higher = more potent) (PXDN) turn out when TTCACAGTTCAGCTCTTCCGGG was run?
A: The sensor-assay potency score (higher = more potent) was -0.633.

Q: How did the sensor-assay potency score (higher = more potent) (PXDN) turn out when TGTAGTGGTAACTTGTTCCGTT was run?
A: Its sensor-assay potency score (higher = more potent) is 0.669.

Q: Which sensor-assay potency score (higher = more potent) (PXN) does the source give for TTGAGTTGGCCTCATCTGCAGG here?
A: The sensor-assay potency score (higher = more potent) was -0.889.

Q: TTGGCATTGATGTAATCTCCGT was tested. Which sensor-assay potency score (higher = more potent) (PTPN7) did it give?
A: Its sensor-assay potency score (higher = more potent) is -0.978.

Q: TAGGCTTCTCTTTCGTCAGGGG was tested. Which sensor-assay potency score (higher = more potent) (PXN) did it give?
A: Its sensor-assay potency score (higher = more potent) is 0.384.

Q: For AACATGTCGAAGTAGTCCTTGC, which sensor-assay potency score (higher = more potent) (PXN) is on record?
A: Its sensor-assay potency score (higher = more potent) is -0.89.

Q: How did the sensor-assay potency score (higher = more potent) (PXN) turn out when TTGCAGTAGTAGCAGCGCGGGG was run?
A: Its sensor-assay potency score (higher = more potent) is -1.51.

Q: With TTGAGTTTATAGCTCTGTCAAC as the sequence, how does the sensor-assay potency score (higher = more potent) (PXDN) read?
A: The sensor-assay potency score (higher = more potent) was -1.24.

Q: How did the sensor-assay potency score (higher = more potent) (PYROXD1) turn out when TTAATTCATGATCTGAACCTAA was run?
A: Its sensor-assay potency score (higher = more potent) is -0.379.

Q: With TTTGCTTTGAGGCACTTCCTTT as the sequence, how does the sensor-assay potency score (higher = more potent) (PTPRT) read?
A: The sensor-assay potency score (higher = more potent) was -1.11.

Q: Which sensor-assay potency score (higher = more potent) (PXDN) does the source give for TTGAGGTCGACCATCAAGCCAT here?
A: Its sensor-assay potency score (higher = more potent) is -0.562.

Q: How did the sensor-assay potency score (higher = more potent) (PXDN) turn out when TTCCAGAACAAACTCTCTGAAG was run?
A: Its sensor-assay potency score (higher = more potent) is -1.36.

Q: Which sensor-assay potency score (higher = more potent) (PXDN) does the source give for TTGTAGTGGTAACTTGTTCCGT here?
A: The sensor-assay potency score (higher = more potent) was -0.383.

Q: With TTCAGTTCCAGCAGCAGGCGGT as the sequence, how does the sensor-assay potency score (higher = more potent) (PXN) read?
A: Its sensor-assay potency score (higher = more potent) is -0.708.

Q: Which sensor-assay potency score (higher = more potent) (PXDN) does the source give for TTCAGCTTGAGCAGCTCCGTGG here?
A: The sensor-assay potency score (higher = more potent) was -0.881.

Q: TAGTGTAGAGAATCGAGGCTGG was tested. Which sensor-assay potency score (higher = more potent) (PTPRT) did it give?
A: Its sensor-assay potency score (higher = more potent) is 0.97.

Q: Which sensor-assay potency score (higher = more potent) (PTPRT) does the source give for TAGTTGATCTCGTAGAGCGTGA here?
A: Its sensor-assay potency score (higher = more potent) is -0.257.

Q: For TAGAACAGGAAACTGAAGCTCA, which sensor-assay potency score (higher = more potent) (PTPN7) is on record?
A: The sensor-assay potency score (higher = more potent) was 0.0685.

Q: How did the sensor-assay potency score (higher = more potent) (PXN) turn out when TACAGCGTTCAGTTCCAGCAGC was run?
A: The sensor-assay potency score (higher = more potent) was -0.582.

Q: How did the sensor-assay potency score (higher = more potent) (PXDN) turn out when TATAGCTCTGTCAACAGTCGCA was run?
A: Its sensor-assay potency score (higher = more potent) is -0.0838.

Q: For TTCTATCTGATTAAAGTGCAGG, which sensor-assay potency score (higher = more potent) (PXDN) is on record?
A: The sensor-assay potency score (higher = more potent) was -0.41.

Q: How did the sensor-assay potency score (higher = more potent) (PXN) turn out when TTGTTGAGCTGCTTGAGGCAGA was run?
A: Its sensor-assay potency score (higher = more potent) is -0.264.

Q: Which sensor-assay potency score (higher = more potent) (PTPRT) does the source give for TAAGTCATCTGCATCCTCGGTT here?
A: Its sensor-assay potency score (higher = more potent) is 0.728.
